From the supplement of paper PMC12350171
Counter-ions that a name gives are not always drawn.

System: S. enterica typhimurium tolC KO
Assay: growth AUC normalised to DMSO control (median) (fraction of control); higher = less growth inhibition, active = hit call of the paper
Conditions: 20 µM;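 active = normalised median growth AUC below 0.1 of DMSO control; inactive = AUC 0.1 or higher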
Outline: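 Anaerobic growth was tracked hourly at OD578 for 24 h in 96-well plates of mGAM seeded at OD578 0.01 with each approved-drug library compound at 20 μM and 1% DMSO. Strains had first been passaged twice overnight without oxygen. Three biological replicates were run. The reported median is the area under the curve, calculated by the trapezoidal rule on curves truncated at entry into stationary phase and normalised to vehicle wells on the same plate.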
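Further: active when median AUC fell below 0.1.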

Row | SMILES | growth AUC normalised to DMSO control
1 | CC(=O)Oc1ccc(C(c2ccc(OC(C)=O)cc2)c2ccccn2)cc1 [Bisacodyl] | 1.01 (inactive)
2 | O=C(O)c1cc(/N=N/c2ccc(S(=O)(=O)Nc3ccccn3)cc2)ccc1O [Sulfasalazine] | 1.01 (inactive)
3 | COc1ccc2c(c1)c(CC(=O)O)c(C)n2C(=O)c1ccc(Cl)cc1 [Indomethacin] | 0.974 (inactive)
4 | CC(=O)Oc1c(C)cccc1C(=O)O [Cresopirine] | 0.986 (inactive)
5 | O=P(O)(O)C(O)(Cc1cccnc1)P(=O)(O)O [Risedronic acid monohydrate] | 1 (inactive)
6 | COc1ccc(C(=O)CC(=O)c2ccc(C(C)(C)C)cc2)cc1 [Avobenzone] | 0.976 (inactive)
7 | C[C@]12CC[C@@H]3c4ccc(O)cc4CC[C@H]3[C@@H]1C[C@@H](O)[C@@H]2O [Estriol] | 0.993 (inactive)
8 | CC1=C(C)C(=O)C(C(CCCCCC(=O)O)c2ccccc2)=C(C)C1=O (stereo not drawn) [Seratrodast] | 0.999 (inactive)
9 | CC(=O)[C@H]1CC[C@H]2[C@@H]3CCC4=CC(=O)CC[C@]4(C)[C@H]3CC[C@]12C [Progesterone] | 0.918 (inactive)
10 | OCCN1CCN(CC/C=C2/c3ccccc3Sc3ccc(C(F)(F)F)cc32)CC1 [Flupentixol dihydrochloride cis-(Z)] | 0.828 (inactive)
11 | O=C(O)c1cccnc1 [Niacin] | 0.985 (inactive)
12 | C[C@H]1[C@H](OC(=O)CCC(=O)O)O[C@@H]2O[C@@]3(C)CC[C@H]4[C@H](C)CC[C@@H]1[C@@]24OO3 [Artesunate] | 1.01 (inactive)
13 | CN1CC(O)c2cc(N=NC(N)=O)c(O)cc21 (stereo not drawn) [Carbazochrome] | 0.952 (inactive)
14 | CN[C@@H]1[C@@H](O[C@H]2O[C@H](CO)[C@@H](N)[C@H](O)[C@H]2O)OC2C[C@@H](N)[C@@H](O[C@H]3[C@H](O)[C@@H](O)[C@H](N)C[C@@H]3N)OC2[C@@H]1O (stereo partly drawn) [Apramycin] | 0.996 (inactive)
15 | O=C1[C@H](CC[C@H](O)c2ccc(F)cc2)[C@@H](c2ccc(O)cc2)N1c1ccc(F)cc1 [Ezetimibe] | 0.828 (inactive)
16 | C=C(CC)C(=O)c1ccc(OCC(=O)O)c(Cl)c1Cl [Ethacrynic acid] | 1.02 (inactive)
17 | O=C(C1CCCCC1)N1CC(=O)N2CCc3ccccc3C2C1 (stereo not drawn) [Praziquantel] | 0.997 (inactive)
18 | CC#CCn1c(N2CCC[C@@H](N)C2)nc2c1c(=O)n(Cc1nc(C)c3ccccc3n1)c(=O)n2C [Linagliptin] | 0.98 (inactive)
19 | Nc1c(CC(=O)O)cccc1C(=O)c1ccc(Br)cc1 [Bromfenac] | 0.999 (inactive)

Row | SMILES | growth AUC normalised to DMSO control
20 | Cn1c(=O)c2nc[nH]c2n(C)c1=O [Theophylline monohydrate] | 1 (inactive)
21 | Cc1cc2nc3c(=O)[nH]c(=O)nc-3n(C[C@H](O)[C@H](O)[C@H](O)CO)c2cc1C [Riboflavine] | 0.991 (inactive)
22 | COC1=CC(=O)C[C@@H](C)[C@]12Oc1c(Cl)c(OC)cc(OC)c1C2=O [Griseofulvin] | 0.996 (inactive)
23 | CC(C)NC[C@H](O)COc1cccc2ccccc12 [(S)-(-)-Propranolol hydrochloride] | 0.986 (inactive)
24 | CCCCCCOc1ccccc1C(N)=O [Exalamide] | 0.917 (inactive)
25 | CN/C(=N\CCSCc1nc[nH]c1C)NC#N [Cimetidine] | 0.996 (inactive)
26 | Cc1ncc([N+](=O)[O-])n1CCO [Metronidazole] | 0.991 (inactive)
27 | N=C(N)c1ccc(OCCCCCOc2ccc(C(=N)N)cc2)cc1 [Pentamidine isethionate] | 0.985 (inactive)
28 | Cc1cc(/C=C/c2ccc3cc(N(C)C)ccc3[n+]2C)c(C)n1-c1ccccc1 [Pyrvinium pamoate] | 0.61 (inactive)
29 | COc1cc(NS(=O)(=O)c2ccc(N)cc2)ncn1 [Sulfamonomethoxine] | 0.974 (inactive)
30 | COc1cc([C@@H]2c3cc4c(cc3[C@@H](O[C@@H]3O[C@@H]5CO[C@@H](C)O[C@H]5[C@H](O)[C@H]3O)[C@H]3COC(=O)[C@H]23)OCO4)cc(OC)c1O [Etoposide] | 0.0378 (active)
31 | Cc1ncc(C[n+]2csc(CCO)c2C)c(N)n1 [Thiamine hydrochloride] | 0.996 (inactive)
32 | O=c1[nH]cnc2c1ncn2[C@H]1CC[C@@H](CO)O1 [Didanosine] | 0.949 (inactive)
33 | CN1CCC[C@@H]1Cc1c[nH]c2ccc(CCS(=O)(=O)c3ccccc3)cc12 [Eletriptan] | 0.958 (inactive)
34 | Cc1ccc(/C(=C\CN2CCCC2)c2ccccn2)cc1 [Triprolidine hydrochloride] | 0.978 (inactive)
35 | OC[C@H]1O[C@@H](n2cnc3cncnc32)[C@H](O)[C@@H]1O [Nebularine] | 0.997 (inactive)
36 | CCOc1ccc(NC(=O)CC(C)O)cc1 (stereo not drawn) [Bucetin] | 0.992 (inactive)
37 | CO[C@@H]1[C@@H](OC(N)=O)[C@@H](O)[C@H](Oc2ccc3c(O)c(NC(=O)c4ccc(O)c(CC=C(C)C)c4)c(=O)oc3c2C)OC1(C)C [Novobiocin sodium salt] | 0.0104 (active)
38 | O=C1C(=O)c2ccccc2C(O)=C1C1CCC(c2ccc(Cl)cc2)CC1 (stereo not drawn) [Atovaquone] | 1.01 (inactive)
